This note sets out measurements from PubChem BioAssay (EPA / NIEHS).

Inconclusive results are not listed. Activity calls are given as the source filed them. How the source made its calls, unless noted: active means hit-call score of the fitted dose curve at least 0.9, where 1 is the maximum; inconclusive means response in the unintended direction; inactive means score below 0.9.

Assay [1] in a line: CCTE_Padilla_ZF_144hpf_TERATOSCORE: (Legacy) CCTE's 144 Hour Post-fertilization zebrafish Assay Teratoscore, Padilla Lab (AID 2283679; active means hit-call score of the fitted dose curve at least 0.9, where 1 is the maximum; inactive means score below 0.9;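 on AC50: zebrafish embryos with chorions exposed by immersion from 6-8 hpf to 5 dpf with daily renewal; teratogenicity score from eye scoring of death hatching and malformations at 144 hpf; higher score means more developmental defects relative to DMSO baseline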). Summed up:
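Larvae scored by eye at 144 hpf for death, hatching and malformations after a day in clean Hanks'. Before that, daily-renewed exposure at 80 uM (0.4% DMSO, 26C) from roughly 6-8 hpf through 5 dpf, 4 embryos per chemical.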

Read-out in assay [2]: ABC Transporter (ABCB11), ABCB11 (gene 8647)
The assay is described as follows: CLD_ABCB11_6hr: CellzDirect (CLD) Gene Expression Assay for ABC Transporter (ABCB11) at 6 hours (AID 2283675).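 Further: hits raise ABCB11 mRNA level so AC50 marks induction.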 The procedure:
(§1) CLD_6hr is a cell-based, multiplexed-readout assay that uses hepatocyte, a human liver primary cell, with measurements taken at 6 hours after chemical dosing in a 96-well plate.CLD_ABCB11_6hr is one of 16 assay component(s) measured or calculated from the CLD_6hr assay. It is designed to make measurements of mRNA induction, a form of inducible reporter, as detected with chemiluminescence signals by Quantitative Nuclease Protection Assay (qNPA) technology.Data from the assay component CLD_ABCB11_6hr was analyzed at the endpoint, CLD_ABCB11_6hr, in the positive analysis fitting direction relative to DMSO as the negative control and baseline of activity. […] Furthermore, this assay endpoint can be referred to as a primary readout. […]
(§2) Human hepatocyte cultures were treated daily for two consecutive days with fresh dosing solutions containing appropriate concentrations of the 320 ToxCast chemicals (chemical identities were blinded to CellzDirect and other ToxCast collaborators), vehicle control (0.2% DMSO), and positive control inducers as summarized in Table 1. […] Cultures for each treatment group (i.e., media, vehicle [0.2% DMSO], positive control inducers [multiple concentrations], and the ToxCast chemicals [multiple concentrations]) were observed and cell morphology was assessed relative to vehicle control cultures at each harvest time point (0, 6, 24, or 48 h). […]

Assay [3] can be described thus: CLD_ACTIN_6hr: CellzDirect (CLD) Gene Expression Assay for Baseline Control (Actin) at 6 hours (AID 2283676).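 Further: active means increased actin mRNA relative to DMSO vehicle.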 The procedure:
CLD_6hr is a cell-based, multiplexed-readout assay that uses hepatocyte, a human liver primary cell, with measurements taken at 6 hours after chemical dosing in a 96-well plate.CLD_ACTIN_6hr is one of 16 assay component(s) measured or calculated from the CLD_6hr assay. It is designed to make measurements of mRNA induction, a form of inducible reporter, as detected with chemiluminescence signals by Quantitative Nuclease Protection Assay (qNPA) technology.Data from the assay component CLD_ACTIN_6hr was analyzed at the endpoint, CLD_ACTIN_6hr, in the positive analysis fitting direction relative to DMSO as the negative control and baseline of activity. Using a type of inducible reporter, gain-of-signal activity can be used to understand changes in the reporter gene as they relate to the gene ACTA1. Furthermore, this assay endpoint can be referred to as a secondary readout, because this assay has produced multiple assay endpoints where this one serves a background control function. To generalize the intended target to other relatable targets, this assay endpoint is annotated to the background measurement intended target family, where subfamily is baseline control.
(§3) Human hepatocyte cultures were treated daily for two consecutive days with fresh dosing solutions containing appropriate concentrations of the 320 ToxCast chemicals (chemical identities were blinded to CellzDirect and other ToxCast collaborators), vehicle control (0.2% DMSO), and positive control inducers as summarized in Table 1. Due to the large number of treatment groups and chemicals examined, the ToxCast chemicals were divided into two groups (spanning two independent cultures of hepatocytes from separate donor preparations (Hu778: ToxCast plates 1 and 2; Hu776: ToxCast plates 3 and 4). Each preparation of human hepatocyte cultures was treated with respective vehicle control, medium only control, set of six positive controls/reference chemicals for the five hepatic receptor pathways, and a subset of eight of the ToxCast chemicals (indoxacarb, pyrithiobac-sodium, norflurazon, cyhalofop-butyl, methomyl, thiram, acetochlor, and propiconazole). These replicate data, coupled with internal replicates designed within the blinded ToxCast chemical library, provided additional data to evaluate interindividual differences between hepatocyte preparations and their potential impact on chemical profiles.Cell morphology and integrity were evaluated using phase-contrast microscopy as an indicator of hepatocyte cell health (Tyson & Green, 1987). Cultures for each treatment group (i.e., media, vehicle [0.2% DMSO], positive control inducers [multiple concentrations], and the ToxCast chemicals [multiple concentrations]) were observed and cell morphology was assessed relative to vehicle control cultures at each harvest time point (0, 6, 24, or 48 h). […] Images were evaluated at the conclusion of the study to assess changes in cell integrity and account for the effects of chemical exposure on uncharacteristic changes in concentration-dependent gene expression profiles. […]

Read-out in assay [4]: Cytochrome P450 2B6 (Homo sapiens) (UniProt P20813)
The assay is described as follows: CLD_CYP2B6_6hr: CellzDirect (CLD) Gene Expression Assay for xenobiotic metabolism (CYP2B6) at 6 hours (AID 2283677).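 Further: actives raise CYP2B6 transcript above DMSO baseline so AC50 marks an inducer.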 The procedure: (§4) CLD_6hr is a cell-based, multiplexed-readout assay that uses hepatocyte, a human liver primary cell, with measurements taken at 6 hours after chemical dosing in a 96-well plate.CLD_CYP2B6_6hr is one of 16 assay component(s) measured or calculated from the CLD_6hr assay. It is designed to make measurements of mRNA induction, a form of inducible reporter, as detected with chemiluminescence signals by Quantitative Nuclease Protection Assay (qNPA) technology.Data from the assay component CLD_CYP2B6_6hr was analyzed at the endpoint, CLD_CYP2B6_6hr, in the positive analysis fitting direction relative to DMSO as the negative control and baseline of activity. Using a type of inducible reporter, gain-of-signal activity can be used to understand changes in the reporter gene as they relate to the gene CYP2B6. Furthermore, this assay endpoint can be referred to as a primary readout. To generalize the intended target to other relatable targets, this assay endpoint is annotated to the cyp intended target family, where subfamily is xenobiotic metabolism.
as §3, with “Due to the large number of treatment groups and chemicals examined, the ToxCast chemicals were divided into two groups (spanning two independent cultures of hepatocytes from separate donor preparations (Hu778: ToxCast plates 1 and 2; Hu776: ToxCast plates 3 and 4). Each preparation of human hepatocyte cultures was treated with respective vehicle control, medium only control, set of six positive controls/reference chemicals for the five hepatic receptor pathways, and a subset of eight of the ToxCast chemicals (indoxacarb, pyrithiobac-sodium, norflurazon, cyhalofop-butyl, methomyl, thiram, acetochlor, and propiconazole).” left out

Read-out in assay [5]: Cytochrome P450 2C19 (Homo sapiens) (UniProt P33261)
The assay is described as follows: CLD_CYP2C19_6hr: CellzDirect (CLD) Gene Expression Assay for xenobiotic metabolism (CYP2C19) at 6 hours (AID 2283678). Here is the method:
as §1, with “plate.CLD_CYP2C19_6hr” for “plate.CLD_ABCB11_6hr”, “CLD_CYP2C19_6hr” for “CLD_ABCB11_6hr”, “CLD_CYP2C19_6hr,” for “CLD_ABCB11_6hr,”
as §2

Read-out in assay [6]: Cytochrome P450 3A4 (Homo sapiens) (UniProt P08684)
As to the kind of experiment: CLD_CYP3A4_6hr: CellzDirect (CLD) Gene Expression Assay for xenobiotic metabolism (CYP3A4) at 6 hours (AID 2283680). The procedure:
as §4, with “plate.CLD_CYP3A4_6hr” for “plate.CLD_CYP2B6_6hr”, “CLD_CYP3A4_6hr” for “CLD_CYP2B6_6hr”, “CLD_CYP3A4_6hr,” for “CLD_CYP2B6_6hr,”, “CYP3A4.” for “CYP2B6.”
as §3, with “Due to the large number of treatment groups and chemicals examined, the ToxCast chemicals were divided into two groups (spanning two independent cultures of hepatocytes from separate donor preparations (Hu778: ToxCast plates 1 and 2; Hu776: ToxCast plates 3 and 4). Each preparation of human hepatocyte cultures was treated with respective vehicle control, medium only control, set of six positive controls/reference chemicals for the five hepatic receptor pathways, and a subset of eight of the ToxCast chemicals (indoxacarb, pyrithiobac-sodium, norflurazon, cyhalofop-butyl, methomyl, thiram, acetochlor, and propiconazole).” left out

Read-out in assay [7]: xenobiotic metabolism (CYP1A2), CYP1A2 (gene 1544)
The assay is described as follows: CLD_CYP1A2_24hr: CellzDirect (CLD) Gene Expression Assay for xenobiotic metabolism (CYP1A2) at 24 hours (AID 2283683). Here is the method: CLD_24hr is a cell-based, multiplexed-readout assay that uses hepatocyte, a human liver primary cell, with measurements taken at 24 hours after chemical dosing in a 96-well plate.CLD_CYP1A2_24hr is one of 16 assay component(s) measured or calculated from the CLD_24hr assay. It is designed to make measurements of mRNA induction, a form of inducible reporter, as detected with chemiluminescence signals by Quantitative Nuclease Protection Assay (qNPA) technology.Data from the assay component CLD_CYP1A2_24hr was analyzed at the endpoint, CLD_CYP1A2_24hr, in the positive analysis fitting direction relative to DMSO as the negative control and baseline of activity. Using a type of inducible reporter, gain-of-signal activity can be used to understand changes in the reporter gene as they relate to the gene CYP1A2. Furthermore, this assay endpoint can be referred to as a primary readout. To generalize the intended target to other relatable targets, this assay endpoint is annotated to the cyp intended target family, where subfamily is xenobiotic metabolism.
Human hepatocyte cultures were treated daily for two consecutive days with fresh dosing solutions containing appropriate concentrations of the 320 ToxCast chemicals (chemical identities were blinded to CellzDirect and other ToxCast collaborators), vehicle control (0.2% DMSO), and positive control inducers as summarized in Table 1. Due to the large number of treatment groups and chemicals examined, the ToxCast chemicals were divided into two groups (spanning two independent cultures of hepatocytes from separate donor preparations (Hu778: ToxCast plates 1 and 2; Hu776: ToxCast plates 3 and 4). Each preparation of human hepatocyte cultures was treated with respective vehicle control, medium only control, set of six positive controls/reference chemicals for the five hepatic receptor pathways, and a subset of eight of the ToxCast chemicals (indoxacarb, pyrithiobac-sodium, norflurazon, cyhalofop-butyl, methomyl, thiram, acetochlor, and propiconazole). These replicate data, coupled with internal replicates designed within the blinded ToxCast chemical library, provided additional data to evaluate interindividual differences between hepatocyte preparations and their potential impact on chemical profiles.Cell morphology and integrity were evaluated using phase-contrast microscopy as an indicator of hepatocyte cell health (Tyson & Green, 1987). Cultures for each treatment group (i.e., media, vehicle [0.2% DMSO], positive control inducers [multiple concentrations], and the ToxCast chemicals [multiple concentrations]) were observed and cell morphology was assessed relative to vehicle control cultures at each harvest time point (0, 6, 24, or 48 h). […] Images were evaluated at the conclusion of the study to assess changes in cell integrity and account for the effects of chemical exposure on uncharacteristic changes in concentration-dependent gene expression profiles. The results from these determinations of apparent cytotoxicity were annotated (yes/no) alongside the corresponding qNPA data for reference.At the conclusion of each treatment period, hepatocyte cultures (96-well) were washed with 1 volume of HBSS, lysed by addition of 25 ul ArrayPlate lysis buffer (HTG, Tucson, AZ), and 70 ul/well of Denaturation Oil, denatured by incubation at 95C for 10 min, and frozen at approximately -70C until analysis by nuclease protection assay (qNPA) (Roberts et al., 2007). […]

Read-out in assay [8]: ABC Transporter (ABCB1), ABCB1 (gene 5243)
The assay is described as follows: CLD_ABCB1_24hr: CellzDirect (CLD) Gene Expression Assay for ABC Transporter (ABCB1) at 24 hours (AID 2283684). The procedure, abridged:
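ABCB1 mRNA induction versus 0.2% DMSO vehicle was read by qNPA chemiluminescence at 24 h. Cultured human hepatocytes from two donor preparations received daily fresh dosing, and phase-contrast cytotoxicity calls were annotated alongside the data.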

Read-out in assay [9]: Glyceraldehyde-3-phosphate dehydrogenase (Homo sapiens) (UniProt P04406)
The assay is described as follows: CLD_GAPDH_6hr: CellzDirect (CLD) Gene Expression Assay for Baseline Control (Glyceraldehyde 3-phosphate dehydrogenase) at 6 hours (AID 2283681).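 Further: active means increased signal relative to DMSO vehicle.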 The procedure, abridged:
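GAPDH baseline-control readout from qNPA (S1 nuclease digestion, probe hybridization, chemiluminescence) in lysates of cultured human hepatocytes harvested 6 h post-dosing. Chemicals tested at multiple concentrations versus 0.2% DMSO vehicle; microscopy-based cytotoxicity flagged yes/no.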

Read-out in assay [10]: HMG-CoA synthase (HMGCS2), HMGCS2 (gene 3158)
As to the kind of experiment: CLD_HMGCS2_6hr: CellzDirect (CLD) Gene Expression Assay for HMG-CoA synthase (HMGCS2) at 6 hours (AID 2283682).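 Further: actives raise HMGCS2 transcript above the 0.2% DMSO vehicle baseline.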 The procedure: as §1, with “plate.CLD_HMGCS2_6hr” for “plate.CLD_ABCB11_6hr”, “CLD_HMGCS2_6hr” for “CLD_ABCB11_6hr”, “CLD_HMGCS2_6hr,” for “CLD_ABCB11_6hr,”
as §2

The term AC50 denotes the midpoint of the concentration-response curve, whichever way the signal moves.

Glyceraldehyde-3-phosphate dehydrogenase (Homo sapiens), sequence (P04406 whole entry, looked up): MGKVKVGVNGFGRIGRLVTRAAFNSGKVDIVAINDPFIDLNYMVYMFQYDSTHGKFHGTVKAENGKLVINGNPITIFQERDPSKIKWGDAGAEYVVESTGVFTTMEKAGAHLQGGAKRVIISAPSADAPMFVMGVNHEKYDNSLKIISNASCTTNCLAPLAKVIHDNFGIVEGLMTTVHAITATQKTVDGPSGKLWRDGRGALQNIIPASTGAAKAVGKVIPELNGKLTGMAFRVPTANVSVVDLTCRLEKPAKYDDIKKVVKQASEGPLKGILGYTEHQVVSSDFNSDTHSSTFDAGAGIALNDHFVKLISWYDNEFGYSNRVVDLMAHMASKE
Cytochrome P450 3A4 (Homo sapiens), sequence (P08684 whole entry, looked up): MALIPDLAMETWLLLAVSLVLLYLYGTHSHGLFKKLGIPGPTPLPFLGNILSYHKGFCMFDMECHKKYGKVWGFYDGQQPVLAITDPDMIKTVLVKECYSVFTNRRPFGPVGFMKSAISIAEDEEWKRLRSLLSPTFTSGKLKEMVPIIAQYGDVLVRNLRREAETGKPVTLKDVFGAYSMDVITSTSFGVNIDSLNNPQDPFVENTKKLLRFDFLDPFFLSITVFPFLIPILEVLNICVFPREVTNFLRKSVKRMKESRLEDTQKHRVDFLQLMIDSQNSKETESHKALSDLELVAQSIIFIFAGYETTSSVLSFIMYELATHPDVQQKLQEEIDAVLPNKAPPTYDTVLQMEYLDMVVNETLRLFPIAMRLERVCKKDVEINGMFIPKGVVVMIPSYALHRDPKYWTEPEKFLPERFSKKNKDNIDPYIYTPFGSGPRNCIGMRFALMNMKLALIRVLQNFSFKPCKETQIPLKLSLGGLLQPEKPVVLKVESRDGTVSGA
Cytochrome P450 2C19 (Homo sapiens), sequence (P33261 whole entry, looked up): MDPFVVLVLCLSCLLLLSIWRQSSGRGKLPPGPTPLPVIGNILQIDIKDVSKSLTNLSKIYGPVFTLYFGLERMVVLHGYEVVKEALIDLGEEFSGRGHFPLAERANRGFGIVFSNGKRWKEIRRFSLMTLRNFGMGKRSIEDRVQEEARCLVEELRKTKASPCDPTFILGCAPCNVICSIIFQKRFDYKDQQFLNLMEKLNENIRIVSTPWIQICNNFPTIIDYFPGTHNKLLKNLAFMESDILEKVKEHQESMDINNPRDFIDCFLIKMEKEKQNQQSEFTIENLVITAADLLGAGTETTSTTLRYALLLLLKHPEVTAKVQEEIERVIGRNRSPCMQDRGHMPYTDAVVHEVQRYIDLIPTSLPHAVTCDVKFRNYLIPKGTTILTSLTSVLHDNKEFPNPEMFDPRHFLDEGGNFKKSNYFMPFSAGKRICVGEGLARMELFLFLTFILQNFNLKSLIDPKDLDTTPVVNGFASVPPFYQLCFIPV

As for `ClC1=C(Cl)[C@]2(Cl)[C@@H]3[C@@H](Cl)[C@H]4O[C@H]4[C@@H]3C1(Cl)C2(Cl)Cl`, the AC50 in assay [1] is 0.547 µM (active).

For the molecule `CCSC(=O)N(CC)C1CCCCC1`, the outcome in assay [2], in assay [3], in [5], in assay [1], in [6] and in [7] was inactive. Further, the molecule was called inactive in assay [8]. Further, in [4], the AC50 is 3.97 µM (active).

On to `CCNc1nc(NC(C)C)nc(SC)n1`, for which the outcome in [3], in assay [5], in assay [9], in assay [10] and in assay [8] was inactive. The AC50 in [4] was 1 µM (active); in assay [1], 149 µM (active); in assay [6] it was 1.79 µM (active); in [7], 1.29 µM (active).

On to `Cc1ccccc1CO[C@@H]1C[C@@]2(C(C)C)CC[C@]1(C)O2`, for which the molecule was classed as inactive in assay [3], in [9] and in assay [8]. Also, the results for the AC50 in assay [1] and in assay [7] were 73.1 µM (active) and 16.5 µM (active), respectively.

Take `Nc1ccc(-c2ccc(N)cc2)cc1`: the half-maximal activity concentration (AC50) in [1] is 33 µM (active).

On to `CCOP(=S)(OCC)SCSC(C)(C)C`, for which the AC50 in [1] was 56.3 µM (active).

In the case of `C[C@]12CCC(=O)C=C1CC[C@@H]1[C@@H]2CC[C@]2(C)C(=O)CC[C@@H]12`, the AC50 in assay [1] is 31.8 µM (active).

As for `C[C@]12CCC(=O)C=C1CC[C@@H]1[C@@H]2CC[C@@]2(C)[C@H]1CC[C@]2(C)O`, the AC50 in assay [1] was 24.4 µM (active).

Turning to `ClC1=C(Cl)[C@]2(Cl)[C@@H]3[C@@H]4C[C@@H]([C@H]5O[C@@H]45)[C@@H]3[C@@]1(Cl)C2(Cl)Cl`, the AC50 in [1] is 0.345 µM (active).
